Measurements: PubChem BioAssay AID2546 (National Center for Advancing Translational Sciences (NCATS), 2010)
The campaign covered roughly 310,000 compounds. About 11,000 (3.5%) were called active. Not shown: some 8% with an inconclusive outcome. Shown is part of a subset that was picked to be rich in actives. A call without a number means that no potency is given here. A number with no mark means an inactive call. Calls come from the whole dose curve; as a rule, active = well fitted inhibition curve with a large enough effect; inconclusive = small, poorly fitted or top-dose-only effect, or effect the other way; inactive = flat fitted curve, though single readings scatter.

Experiment: VP16 counterscreen qHTS for inhibitors of ROR gamma transcriptional activity;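 note: Gal4-VP16 expression switched on by copper sulfate through the metallothionein promoter; nearly all actives have a fitted effect of over 50% in size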
Settings: Drosophila S2 Gal4-VP16 UAS-luciferase, luminescence, 20 h; series mostly up to 53.6 µM
Potency is the fitted concentration of half-maximal effect.

SMILES	Potency	activity, negative = inhibition
C[C@@H]1C[C@H]2CC[C@H](O2)[C@H](C)C(=O)O[C@@H](C)C[C@@H]2CC[C@@H](O2)[C@@H](C)C(=O)O[C@H](C)C[C@H]2CC[C@H](O2)[C@H](C)C(=O)O[C@@H](C)C[C@@H]2CC[C@@H](O2)[C@@H](C)C(=O)O1	1 µM (active)	–
O=C(Nc1cccc(F)c1)N1CC[C@@]2(CCCN(C(=O)Oc3ccccc3)C2)C1	inactive	–
CN(C)C[C@H]1CCCC[C@]1(O)c1cccc(O)c1	inactive	–
C[C@]12O[C@H](C[C@@]1(O)C(=O)O)n1c3ccccc3c3c4c(c5c6ccccc6n2c5c31)CNC4=O	inactive	–
COC([CH2][Hg])CNC(=O)c1ccccc1OCC(=O)O (stereo unspecified)	inactive	–
CCCCCCCCc1[se]c2ccccc2c1Br	inactive	–
CN1CCCC(=C(c2cccs2)c2cccs2)C1	inactive	–
CN[C@@H]1C[C@H]2O[C@@](C)([C@@H]1OC)n1c3ccccc3c3c4c(c5c6ccccc6n2c5c31)C(=O)NC4	–	-1.08% [at 10 µM]
CC(C)(Cc1c[nH]c2ccc(Cl)cc12)NCCOc1ccccc1OCC1CC1	15.8 µM (active)	–
CCCCCCCCCCCCCC(=O)O[C@@H]1[C@@H](C)[C@@]2(O)[C@@H](C=C(CO)C[C@]3(O)C(=O)C(C)=C[C@@H]23)[C@@H]2C(C)(C)[C@]12OC(C)=O	inactive	–
O=C1CCc2cccc3c2N1CC3	inactive	–
CCN(CC)c1nc(C)cc(OP(=S)(OC)OC)n1	inactive	–
CC(=O)[O][Sn]([c]1ccccc1)([c]1ccccc1)[c]1ccccc1	3.55 µM (active)	–
CCCCC(=O)N/N=C/c1c(O)n(CC)c(=S)n(CC)c1=O	3.16 µM (active)	–
CC(C)(C)C(O)(CCc1ccc(Cl)cc1)Cn1cncn1 (stereo unspecified)	inactive	–
C[C@@H]1C[C@@H]2O[C@H]2/C=C\C=C\C(=O)Cc2c(Cl)c(O)cc(O)c2C(=O)O1	12.6 µM (active)	–
CCCCC/C=C\C/C=C\C/C=C\C/C=C\CCCCCC(=O)NCCO	inactive	–
c1ccc(CN2CC[C@@]3(CCCNC3)C2)cc1	inactive	–
N#Cc1c(Cl)c(Cl)c(Cl)c(C#N)c1Cl	1.78 µM (active)	–

SMILES	Potency	activity, negative = inhibition
Cc1cccc([C@H](C)c2cnc[nH]2)c1C	inactive	–
c1ccc(CCCCN2CCC(c3ccccc3)CC2)cc1	inactive	–
N#Cc1cc(Br)c(O)c(Br)c1	inactive	–
CCC(C)C(=O)O[C@@H]1C[C@@]2(C)C(c3ccoc3)OC(=O)CC23OC2(C)O[C@@]14[C@@]1(C)C(CC(=O)OC)C5(C)CC1(O)C(O)(C5OC(=O)C1(C)OC1C)C(OC(C)=O)[C@@]34O2 (stereo partly specified)	inactive	–
COC(=O)c1ccc2[se]c(CC3CCCCC3)c(I)c2c1	inactive	–
CCCCn1c(=O)c(C(=O)Nc2ccccc2Cl)c(O)c2ccccc21	inactive	–
C=CC#N	inactive	–
BrC1C(Br)C(Br)C(Br)C(Br)C1Br (stereo unspecified)	7.94 µM (active)	–
COc1cccc(N2C(=O)NC(=O)/C(=C\c3ccc([N+](=O)[O-])s3)C2=O)c1	inactive	–
COc1cc2c(cc1OC)[C@@H]1C(=O)c3ccc(O)c(CC=C(C)C)c3OC1CO2 (stereo partly specified)	inactive	–
C1CC[C@H]([C@@]23C[C@H](C[C@H]4CCCN[C@H]42)[C@@H]2CCCCN2C3)NC1	inactive	–
CC1=CC(=O)C2=C(C)C[C@H](O)[C@H]3[C@H](C)C(=O)O[C@@H]3C12 (stereo partly specified)	inactive	–
COc1ccccc1-c1[se]c2ccccc2c1I	inactive	–
CC[N+](C)(CC)CCC[n+]1c(-c2ccccc2)c2cc(N)ccc2c2ccc(N)cc21	2.51 µM (active)	–
ClCCBr	inactive	–
Clc1ccc([C@@H]2C[C@H]3CC[C@@H]2N3)cn1	inactive	–
C[C@H]1CC[C@@]2(NC1)O[C@@H]1C[C@H]3[C@@H]4CC=C5C[C@@H](O)CC[C@]5(C)[C@@H]4CC[C@]3(C)[C@@H]1[C@@H]2C	inactive	–
O=C(N/N=C/c1ccc([N+](=O)[O-])o1)c1cc([N+](=O)[O-])cc([N+](=O)[O-])c1O	inactive	–
Nc1ccc(-c2ccc(N)c(N)c2)cc1N	inactive	–

SMILES	Potency	activity, negative = inhibition
O=c1oc2ccccc2c(O)c1C(c1ccccc1O)c1c(O)c2ccccc2oc1=O	inactive	–
CC(C)(c1ccc(OC[C@@H]2CO2)cc1)c1ccc(OC[C@H]2CO2)cc1	inactive	–
COC1CC(OC2CC[C@@]3(C=O)C4CC[C@]5(C)C(C6=CC(=O)OC6)CC[C@@]5(O)C4CC[C@]3(O)C2)OC(C)C1O (stereo partly specified)	inactive	–
C=CCSSCC=C	inactive	–
ClC(Cl)=C(Cl)C(Cl)=C(Cl)Cl	inactive	–
N[C@H](Cc1o[nH]c(=O)c1Cl)C(=O)O	inactive	–
O=C1NC(=O)N(c2ccccc2)C(=O)/C1=C/c1ccc([N+](=O)[O-])s1	inactive	–
c1csc(CN2CCCC3(CCNCC3)C2)n1	inactive	–
N[C@H](C(=O)O)c1cc(=O)[nH]o1	inactive	–
CCCCCn1c(=O)c(C(=O)Nc2c(C)n(C)n(-c3ccccc3)c2=O)c(O)c2ccccc21	inactive	–
N#CCCCl	inactive	–
C[C@H]1C/C=C/[C@@H]2[C@@H]3O[C@]3(C)[C@@H](C)[C@H]3[C@H](Cc4ccccc4)NC(=O)[C@]32OC(=O)O/C=C/[C@](C)(O)C1=O	inactive	–
C/C(=C\C=C/[C@@H](C)C(=O)O)[C@H]1CN[C@H](C(=O)O)[C@@H]1CC(=O)O	inactive	–
COc1cccc(-c2nc3ccc(N4CCN(C)CC4)cc3[nH]2)c1	2 µM (active)	–
CN1C2CC3CC1C(O3)C2O (stereo unspecified)	inactive	–
N#CC(C#N)=Cc1cc(O)c(O)c([N+](=O)[O-])c1	22.4 µM (active)	–
O=P1(Oc2ccccc2)CC(O)C(O)C(COCc2ccccc2)O1 (stereo unspecified)	inactive	–
CCCCC/C=C\C/C=C\C/C=C\C=C\[C@H](CCCC(=O)O)OO	inactive	–
